According to PubChem BioAssay (EPA / NIEHS):
Activity calls are given as the source filed them. The calls were made as follows: active = hit-call score of the fitted dose curve at least 0.9, where 1 is the maximum; inactive = score below 0.9.

Key:
[1] = read-out: Vascular cell adhesion molecule 1 (VCAM1), VCAM1 (gene 7412); test: BSK_CASM3C_VCAM1: BioMAP Diversity Plus: CASM3C Assay for Vascular cell adhesion molecule 1 (VCAM1) Biomarker Activity (AID 2283055); conditions: primary human coronary artery smooth muscle cells; actives raise or lower the signal;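 also: VCAM-1 protein level quantified by ELISA on the cells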
[2] = read-out: Collagen III, COL3A1 (gene 1281); test: BSK_hDFCGF_CollagenIII: BioMAP Diversity Plus: hDFCGF Assay for Collagen III Biomarker Activity (AID 2283056); conditions: primary human foreskin fibroblasts; actives raise or lower the signal
Method in brief: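 Human foreskin primary fibroblasts were exposed to test chemicals for 24 h, after which collagen III was quantified by ELISA. Activity was fitted bidirectionally against DMSO as negative control and baseline.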

[3] = read-out: Epidermal growth factor receptor (EGFR), EGFR (gene 1956); test: BSK_hDFCGF_EGFR: BioMAP Diversity Plus: hDFCGF Assay for Epidermal growth factor receptor (EGFR) Biomarker Activity (AID 2283057); conditions: primary human foreskin fibroblasts; actives raise or lower the signal
Method in brief: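 Cell-based multiplexed assay in primary human foreskin fibroblasts. EGFR is read by ELISA 24 h after treatment and compared with DMSO controls.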

[4] = read-out: Interleukin-8 (IL8), CXCL8 (gene 3576); test: BSK_hDFCGF_IL8: BioMAP Diversity Plus: hDFCGF Assay for Interleukin-8 (IL8) Biomarker Activity (AID 2283058); conditions: primary human foreskin fibroblasts; actives raise or lower the signal
Method in brief: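 hDFCGF human dermal fibroblasts; 24 h chemical exposure; IL-8 by ELISA; bidirectional curve fit vs DMSO baseline; gain or loss of signal scored.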

[5] = BSK_hDFCGF_Proliferation: Cell Proliferation Assessment in the BioMAP Diversity Plus: hDFCGF Assay (AID 2283059); conditions: primary human foreskin fibroblasts;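 also: curves fitted for both rise and fall of signal versus DMSO baseline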
Method in brief: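 This proliferation readout used SRB total-protein staining of human foreskin fibroblasts […], normalized to DMSO with bidirectional curve fitting.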

[6] = BSK_hDFCGF_SRB: Viability Assessment in the BioMAP Diversity Plus: hDFCGF Assay (AID 2283061); conditions: primary human foreskin fibroblasts;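 also: cells exposed to compound for 24 h before the read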
Method in brief: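 Human foreskin primary fibroblasts were treated with compound and assessed 24 h after dosing. Total protein was measured by sulforhodamine B staining (0.1% SRB after 10% TCA fixation, 560 nm read) as a cytotoxicity marker, with bidirectional fitting against DMSO baseline.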

[7] = read-out: TIMP metallopeptidase inhibitor 1 (TIMP1), TIMP1 (gene 7076); test: BSK_hDFCGF_TIMP1: BioMAP Diversity Plus: hDFCGF Assay for TIMP metallopeptidase inhibitor 1 (TIMP1) Biomarker Activity (AID 2283062); conditions: primary human foreskin fibroblasts; actives raise or lower the signal
Method in brief: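 Primary human foreskin fibroblasts in the hDFCGF system were dosed with compound for 24 h, then TIMP-1 was measured by ELISA. Activity was fitted bidirectionally relative to DMSO control; parallel SRB staining assessed cytotoxicity.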

[8] = read-out: Matrix Metallopeptidase 1 (MMP1), MMP1 (gene 4312); test: BSK_hDFCGF_MMP1: BioMAP Diversity Plus: hDFCGF Assay for Matrix Metallopeptidase 1 (MMP1) Biomarker Activity (AID 2283064); conditions: primary human foreskin fibroblasts; actives raise or lower the signal
Method in brief: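 MMP1 levels quantified by ELISA 24 h after dosing human dermal fibroblast cultures, with parallel SRB total-protein staining for overt cytotoxicity. Data fitted in both directions against DMSO baseline.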

[9] = read-out: Vascular cell adhesion molecule 1 (VCAM1), VCAM1 (gene 7412); test: BSK_hDFCGF_VCAM1: BioMAP Diversity Plus: hDFCGF Assay for Vascular cell adhesion molecule 1 (VCAM1) Biomarker Activity (AID 2283065); conditions: primary human foreskin fibroblasts; actives raise or lower the signal;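 as to AC50: VCAM-1 protein level quantified by ELISA after 24 h chemical exposure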
Method in brief: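 Primary human foreskin fibroblasts (hDFCGF system) were dosed with chemical and VCAM-1 was measured by ELISA 24 h later. Bidirectional curve fitting used DMSO as negative control and activity baseline.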

[10] = read-out: Plasminogen activator inhibitor-1 (PAI1), SERPINE1 (gene 5054); test: BSK_hDFCGF_PAI1: BioMAP Diversity Plus: hDFCGF Assay for Plasminogen activator inhibitor-1 (PAI1) Biomarker Activity (AID 2283066); conditions: primary human foreskin fibroblasts; actives raise or lower the signal
Method in brief: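 Human skin fibroblast cultures receive chemical for 24 h before PAI-1 is measured by ELISA; signal changes are fitted bidirectionally against DMSO-treated wells.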

[11] = read-out: Intercellular Adhesion Molecule 1 (ICAM1), ICAM1 (gene 3383); test: BSK_KF3CT_ICAM1: BioMAP Diversity Plus: KF3CT Assay for Intercellular Adhesion Molecule 1 (ICAM1) Biomarker Activity (AID 2283067); conditions: primary human keratinocytes with fibroblasts; actives raise or lower the signal
Method in brief: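 Human keratinocyte plus foreskin fibroblast primary co-culture was exposed to chemical for 24 h. ICAM-1 was then quantified by ELISA, and the data were fit bidirectionally against DMSO as the negative control and baseline.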

[12] = read-out: Interferon-gamma inducible Protein 10 (IP10), CXCL10 (gene 3627); test: BSK_KF3CT_IP10: BioMAP Diversity Plus: KF3CT Assay for Interferon-gamma inducible Protein 10 (IP10) Biomarker Activity (AID 2283068); conditions: primary human keratinocytes with fibroblasts; actives raise or lower the signal
Method in brief: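 Signal is secreted/surface IP-10 by ELISA in a human primary skin co-culture of keratinocytes and foreskin fibroblasts, taken 24 h post-dosing; DMSO served as negative control.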

[13] = BSK_KF3CT_SRB: Viability Assessment in the BioMAP Diversity Plus: KF3CT Assay (AID 2283069); conditions: primary human keratinocytes with fibroblasts
Method in brief: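 Cytotoxicity was gauged by SRB staining (0.1% SRB, 10% TCA fixation, 560 nm) of parallel cultures at 24 h. The cells were primary human skin keratinocytes co-cultured with fibroblasts, and activity was fitted in both directions against DMSO.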

[14] = read-out: Interleukin-1 alpha (IL1a), IL1A (gene 3552); test: BSK_KF3CT_IL1a: BioMAP Diversity Plus: KF3CT Assay for Interleukin-1 alpha (IL1a) Biomarker Activity (AID 2283070); conditions: primary human keratinocytes with fibroblasts; actives raise or lower the signal
Method in brief: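 IL-1a was detected by ELISA 24 h after chemical treatment of a co-culture of human skin keratinocytes and foreskin fibroblasts. Gain or loss of signal was fitted against the DMSO baseline.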

[15] = read-out: TIMP metallopeptidase inhibitor 2 (TIMP2), TIMP2 (gene 7077); test: BSK_KF3CT_TIMP2: BioMAP Diversity Plus: KF3CT Assay for TIMP metallopeptidase inhibitor 2 (TIMP2) Biomarker Activity (AID 2283071); conditions: primary human keratinocytes with fibroblasts; actives raise or lower the signal
Method in brief: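 Measurements come from ELISA detection of TIMP-2 at 24 hours in a dosed human keratinocyte and foreskin fibroblast co-culture. DMSO serves as negative control and baseline.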

[16] = read-out: C-C motif chemokine 2 (Homo sapiens) (UniProt P13500); test: BSK_KF3CT_MCP1: BioMAP Diversity Plus: KF3CT Assay for Monocyte Chemoattractant Protein 1 (MCP1/CCL2) Biomarker Activity (AID 2283073); conditions: primary human keratinocytes with fibroblasts; actives raise or lower the signal
Method in brief: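 Human keratinocyte plus foreskin fibroblast primary co-culture exposed to chemical for 24 h. MCP-1 levels measured by ELISA. Bidirectional curve fitting relative to DMSO negative control as baseline.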

[17] = read-out: Matrix Metallopeptidase 9 (MMP9), MMP9 (gene 4318); test: BSK_KF3CT_MMP9: BioMAP Diversity Plus: KF3CT Assay for Matrix Metallopeptidase 9 (MMP9) Biomarker Activity (AID 2283074); conditions: primary human keratinocytes with fibroblasts; actives raise or lower the signal;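 as to AC50: MMP9 protein level quantified by ELISA in the co-culture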
Method in brief: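 MMP-9 quantified by ELISA after 24 h chemical treatment of primary human skin keratinocyte/fibroblast co-cultures; gain or loss fitted against DMSO, with parallel SRB staining (0.1% SRB, 560 nm) for overt cytotoxicity.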

[18] = read-out: Monokine induced gamma interferon (MIG), CXCL9 (gene 4283); test: BSK_hDFCGF_MIG: BioMAP Diversity Plus: hDFCGF Assay for Monokine induced gamma interferon (MIG) Biomarker Activity (AID 2283063); conditions: primary human foreskin fibroblasts; actives raise or lower the signal
Method in brief: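 ELISA read-out of MIG from primary human dermal fibroblasts 24 h post-dosing. Gain or loss of signal fitted bidirectionally, DMSO as baseline.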

[19] = read-out: Transforming growth factor beta 1 (TGFb1), TGFB1 (gene 7040); test: BSK_KF3CT_TGFb1: BioMAP Diversity Plus: KF3CT Assay for Transforming growth factor beta 1 (TGFb1) Biomarker Activity (AID 2283072); conditions: primary human keratinocytes with fibroblasts; actives raise or lower the signal
Method in brief: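 TGF-b1 ELISA on a 24 h dosed co-culture of human keratinocytes and foreskin fibroblasts; cytotoxicity tracked in parallel cultures by SRB staining.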

Measured: AC50

Nc1ccc(N)cc1
not listed: [18] | [19]
inactive: all other assays above

O=C1C=CC(=O)c2ccccc21
active: [1] 3.84 µM | [2] 1.27 µM | [5] 0.905 µM | [6] 1.63 µM | [7] 2.41 µM | [18] 1.68 µM | [8] 1.98 µM | [9] 1.2 µM | [10] 1.53 µM | [11] 2.71 µM | [12] 2.81 µM | [14] 2.04 µM | [15] 1.67 µM | [19] 1.81 µM | [16] 3.45 µM
inactive: [3] | [4] | [13]

Cc1cc(Cl)ccc1OC(C)C(=O)O (stereo unspecified)
not listed: [17] | [19]
inactive: all other assays above

O=C(O)C1(c2ccc3c(c2)OC[C@H](Cc2ccc(-c4ccccc4)cc2)[C@H]3O)CCCC1
active: [1] 20 µM | [2] 4.51 µM | [3] 5.5 µM | [4] 14.7 µM | [5] 6.62 µM | [6] 7.76 µM | [7] 11.7 µM | [8] 7.46 µM | [9] 5.32 µM | [10] 5.07 µM | [11] 30.3 µM | [12] 9.87 µM | [13] 25.7 µM | [14] 31.3 µM | [15] 14 µM | [16] 13.6 µM

Oc1c(Br)cc(Br)cc1Br
active: [2] 12.1 µM | [10] 20 µM | [12] 31.6 µM | [17] 28.2 µM
not listed: [5] | [18] | [19]
inactive: all other assays above

CCOP(=S)(OCC)OP(=S)(OCC)OCC
active: [1] 20 µM | [5] 23.2 µM | [9] 30.4 µM | [15] 20 µM
not listed: [18] | [19]
inactive: all other assays above

Cc1ccc(OP(=O)(Oc2ccc(C)cc2C)Oc2ccc(C)cc2C)c(C)c1
active: [3] 3.88 µM | [5] 4.72 µM | [6] 4.22 µM | [8] 10.3 µM | [10] 0.445 µM
not listed: [17] | [18] | [19]
inactive: all other assays above

O=S(=O)(c1ccc(Cl)cc1)c1cc(Cl)c(Cl)cc1Cl
active: [1] 0.016 µM | [2] 3.97 µM | [5] 20 µM | [15] 12.7 µM
not listed: [10] | [17] | [18] | [19]
inactive: all other assays above

CCOC(=O)CC(=O)CCl
active: [1] 20 µM | [5] 19 µM | [18] 20 µM | [9] 20 µM | [14] 6.58 µM
inactive: all other assays above

C#CCOC(=O)/C=C(C)/C=C/CC(C)CCCC(C)C (stereo unspecified)
active: [2] 12.6 µM | [9] 5.7 µM | [10] 11.6 µM
not listed: [18] | [19]
inactive: all other assays above

NC(=O)CCl
active: [2] 9.58 µM
not listed: [19]
inactive: all other assays above
